High-throughput results deposited in PubChem by National Center for Advancing Translational Sciences (NCATS).
Many of the other results were omitted from the sample, so hits are more common in it than they were.
Cruzain Triton – cruzain (T. cruzi) inhibition with detergent. Potency, µM, inactives show max response, negative = inhibition, actives largely listed as inhibitors. purified cruzain, Z-FR-AMC fluorescence, 0.01% Triton. 200,000 compounds, 0.43% hits;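 further: plate controls were neutral wells for no effect and buffer without enzyme for full effect; nearly all actives have a fitted effect of over 40% in size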
Target sequence (P25779 123-467 limits assumed): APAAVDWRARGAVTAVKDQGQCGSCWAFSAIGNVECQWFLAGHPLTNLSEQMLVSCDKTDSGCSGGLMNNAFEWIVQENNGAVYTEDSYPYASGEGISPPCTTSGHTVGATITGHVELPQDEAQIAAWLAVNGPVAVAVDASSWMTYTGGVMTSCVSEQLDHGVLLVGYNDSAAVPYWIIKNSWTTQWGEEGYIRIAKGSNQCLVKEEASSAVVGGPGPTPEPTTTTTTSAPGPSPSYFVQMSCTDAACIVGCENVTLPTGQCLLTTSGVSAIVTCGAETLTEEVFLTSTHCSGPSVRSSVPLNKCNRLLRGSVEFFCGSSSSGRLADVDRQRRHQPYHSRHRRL
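Sodium acetate buffer (100 mM, pH 5.5) containing 5 mM DTT and 0.01% Triton X-100 hosted 1.5 nM cruzain and test compound for 15 min at room temperature. Cleavage of 2 uM Z-FR-AMC was then tracked by fluorescence.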
Cruzain noTriton – cruzain (T. cruzi) inhibition without detergent | 200,000 compounds, 2.3% hits | P25779 | Potency, µM, for the others: max response, negative = inhibition, hits mostly inhibitors | purified cruzain, Z-FR-AMC fluorescence, no detergent;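 further: plate controls were enzyme without inhibitor for no effect and buffer without enzyme for full effect; nearly all actives have a fitted effect of over 40% in size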
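Detergent-free condition (0.00005% Triton X-100) in acetate buffer pH 5.5 with DTT. 1.5 nM enzyme and compound were pre-mixed 15 min, then 2 uM Z-FR-AMC substrate added; reaction progress from fluorescence change between first and third reads (60 s).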
NS1 function inh – influenza NS1 inhibition; Potency, µM (series often up to 46.1 µM), for the others: at the top dose activity, positive = more growth; AID 2326; 270,000 compounds, 0.4% hits; calls by dose curve; further: actives are rising curves; nearly all actives have a fitted effect of over 50% in size
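Compounds were scored for reversing the slow growth caused by influenza A NS1 in S. cerevisiae, measured by optical density at 600 nm. Assay medium contained 2% galactose at pH 6.0; NS1-free yeast of the same strain were the positive control.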
The depositor's hits bear a star. Unless noted, the call rests on the fitted dose curve; in most records, active means well fitted curve in the direction sought with a large enough effect; inconclusive means small, poorly fitted or top-dose-only effect, or another doubt; inactive means no such curve, though single readings can be large; an effect the other way counts as inactive or inconclusive. Potency means the concentration at half of the fitted maximal effect.

Results for COc1cc2c(cc1NC(=S)Nc1cccc3ccccc13)oc1ccccc12 ?
Cruzain Triton: -8%; Cruzain noTriton: 10µM*; NS1 function inh: 26%

Results for COc1cc(-c2nnc(SCC(=O)N(C)C3CCCCC3)o2)cc(OC)c1OC ?
Cruzain Triton: -14%; Cruzain noTriton: -25%

What do the screens show for `Cc1ccc2c(c1)N(CC(=O)NCCN1CCOCC1)C(=O)CO2`?
NS1 function inh: 6%

How did Cc1ccc2nc(/C(C#N)=C\c3cc(C)n(-c4cccc([N+](=O)[O-])c4)c3C)[nH]c2c1 do in these assays?
Cruzain Triton: 4%; Cruzain noTriton: 25µM*; NS1 function inh: 18%

Results for O=C(N/N=C/c1ccncc1)c1cc2c(ccc3ccccc32)o1 ?
Cruzain Triton: -6%; Cruzain noTriton: -1%; NS1 function inh: -4%

Results for C=Cc1ccc(Cn2c(=O)n(-c3cccc(C)c3)c(=O)c3c2c2cc(C)ccc2n3C)cc1 ?
Cruzain Triton: -18%; Cruzain noTriton: 25µM*

Results for O=S(=O)(Cl)c1ccccc1 ?
Cruzain Triton: 4%; Cruzain noTriton: -3%

What do the screens show for `COc1ccc2c(c1)O[C@@H](c1ccc3c(c1)OCO3)[C@H](OC(=O)N[C@H]1CCCc3ccccc31)C2=O`?
Cruzain Triton: -2%; Cruzain noTriton: -9%

Results for Cc1cnc(CNc2ncncc2-c2ccccc2C(F)(F)F)cn1 ?
Cruzain Triton: 8%; Cruzain noTriton: 6%

Results for COc1ccc(-c2cc(C(=O)Nc3cc(OC)c(OC)c(OC)c3)no2)cc1 ?
NS1 function inh: -2%

Results for CCCCOc1ccc(-c2c(C#N)c(N)nc(SCC(N)=O)c2C#N)cc1 ?
Cruzain Triton: -10%; Cruzain noTriton: 7%; NS1 function inh: inconclusive

How did NC(=O)CC[C@H](NC(=O)c1ccc(F)cc1)C(=O)OCC(=O)NCc1ccc(F)cc1 do in these assays?
NS1 function inh: 0%

What do the screens show for `CN(C)c1ccc(-c2noc(-c3ccccc3O)n2)cc1`?
Cruzain Triton: 22µM*; Cruzain noTriton: 25µM*; NS1 function inh: 3%

What do the screens show for `CCCN=C1N/C(=C\c2ccco2)C(=O)N1c1ccccc1`?
Cruzain Triton: -12%; Cruzain noTriton: -12%; NS1 function inh: 1%

Results for CCOC(=O)c1c(NC(=O)C2CCN(S(=O)(=O)c3cccs3)CC2)sc(C)c1C ?
Cruzain Triton: -4%; Cruzain noTriton: -18%; NS1 function inh: -13%

What do the screens show for `COc1ccc2c(-c3cc4ccc(OCc5ccc(F)cc5)cc4oc3=O)cc(=O)oc2c1`?
Cruzain Triton: -7%; Cruzain noTriton: 10µM*; NS1 function inh: 13%

Results for O=C(CSc1cnc2ccccc2n1)NC1CCCC1 ?
Cruzain Triton: -1%; Cruzain noTriton: 2%; NS1 function inh: -9%

How did CC1(C)Oc2ccc(/C=C/C(=O)N3CCOCC3)c(O)c2C(N2CCOCC2)C1O (configuration not stated) do in these assays?
Cruzain Triton: -8%; Cruzain noTriton: 2%; NS1 function inh: 13%

Results for CCOC(=O)C1=C(C)NC(=S)NC1c1ccc(OC(=O)c2ccco2)cc1 (configuration not stated) ?
Cruzain Triton: -8%; Cruzain noTriton: inconclusive; NS1 function inh: 4%

Results for Cc1ccc(-n2c(=O)[nH]c3cc(C(=O)NCCc4ccccc4)ccc3c2=O)cc1 ?
Cruzain Triton: -1%; Cruzain noTriton: 16µM*

How did CCOc1ccc(C(=O)c2cnc3ccc(Cl)cc3c2S(=O)(=O)c2ccc(C)cc2)cc1 do in these assays?
Cruzain Triton: 0%; Cruzain noTriton: 11%

What do the screens show for `Fc1ccc(CSc2ncnc3c2oc2ccccc23)cc1`?
Cruzain Triton: -3%; Cruzain noTriton: 0%; NS1 function inh: -3%

What do the screens show for `CCC(C)NC(=O)COC(=O)c1ccccc1OCC(=O)Nc1ccc(Br)cc1` (configuration not stated)?
Cruzain Triton: 3%; Cruzain noTriton: 15%; NS1 function inh: 4%

What do the screens show for `O=C(CN(Cc1ccco1)C(=O)Cn1nnc(-c2cccs2)n1)NCc1ccccc1`?
Cruzain Triton: -1%; Cruzain noTriton: -1%; NS1 function inh: 0%

What do the screens show for `CC(Sc1nnc(NC2CCCCC2)s1)C(=O)Nc1ccc2c(c1)C(=O)c1ccccc1C2=O` (configuration not stated)?
Cruzain Triton: 0%; Cruzain noTriton: 16µM*; NS1 function inh: inconclusive

Results for Cc1ccc(-c2nnc(Nc3cccc(Cl)c3)c3ccccc23)cc1S(=O)(=O)N1CCOCC1 ?
Cruzain Triton: -3%; Cruzain noTriton: 3%
